The target of one test is Albumin (Bos taurus) (UniProt P02769). As to the kind of experiment: bovine serum albumin binders on microarray, profiling panel, artefact control for SMM control protein annotation, biochemical, small-molecule microarray, Alexa647 label, 635/667 nm fluorescence (AID 1118).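 Further: score merges 667 nm emission intensity and signal-to-noise per printed compound spot.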 The settings on record: BSA-A647 binding, fluorescence 635 nm, higher = more signal.
Test [1] in a line: small-molecule microarray binders of probe aXIP, primary screen, biochemical, NeuroSMM set, 635/667 nm fluorescence (AID 1119).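 Further: probe is the protein aXip251-270 applied at 1 µg/mL to compound-printed slides; binding of probe to printed compounds measured as 667 nm fluorescence plus signal to noise.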 As to conditions: higher = more signal, called active from +8 up or from −8 down.
The nature of test [2]: small-molecule binders of probe aNOTCH3, primary screen, biochemical, small-molecule microarray, 635/667 nm fluorescence (AID 1120).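 Further: probe is a biotin-tagged antibody raised against NOTCH3 rather than NOTCH3 protein; score merges spot fluorescence near 667 nm with spot signal to noise.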 The settings on record: higher = more signal.
A short description of test [3]: small-molecule binders of probe aNOTCH2, primary screen, biochemical, small-molecule microarray, 635/667 nm fluorescence (AID 1121).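 Further: score merges feature fluorescence read at 667 nm with its signal to noise.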 The settings on record: higher = more signal.
Test [4] has as its target Carbonic anhydrase 2 (Homo sapiens) (UniProt P00918). As to the kind of experiment: CAII small-molecule binders, profiling panel, biochemical, small-molecule microarray, Alexa647-labelled CAII (AID 1122). The settings on record: CAII-A647 binding fluorescence, higher = more signal.
A short description of test [5]: COS7 lysate on small-molecule microarray, probe aHis, 635 nm (AID 1123).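 Further: z-score combines 667nm fluorescence intensity with signal-to-noise per printed compound spot.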 The settings on record: COS7 cell lysate, fluorescence, higher = more signal.
Test [6] can be described thus: compound binding in COS7 lysate, probe aLAP1, primary screen, cell lysate, small-molecule microarray (AID 1124).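 Further: lysate comes from COS7 cells expressing LAP1 and is applied at 0.3 µg/mL; score merges spot fluorescence near 667 nm with signal-to-noise over triplicate slides.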 As to conditions: probe aLAP1, fluorescence, higher = more signal.
Another test relates to Sam68 (KHDRBS1). As to the kind of experiment: Sam68 small-molecule binders, primary screen, biochemical, small-molecule microarray, 635 nm fluorescence (AID 1125).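 Further: score merges 667 nm channel intensity with signal to noise over triplicate slides.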 The settings on record: small-molecule microarray binding, higher = more signal.
Test [7] has as its system Chordin-like protein 2 (CHRDL2). As to the kind of experiment: CHRDL2 small-molecule binders, primary screen, biochemical, small-molecule microarray, 635 nm fluorescence (AID 1126).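 Further: printed compound slides probed with Chrdl2 protein at 4 µg/mL for 1 h at 4 C; score merges 667 nm emission intensity with signal to noise over three replicate slides.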 The settings on record: small-molecule microarray binding, fluorescence 635 nm; higher = more signal.
Test [8] has as its target Concanavalin-A (Canavalia ensiformis) (UniProt P02866). As to the kind of experiment: ConA small-molecule binders, primary screen, artefact control for SMM control protein annotation, biochemical, small-molecule microarray, Alexa647 label, 635 nm (AID 1127).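 Further: z combines 667 nm emission intensity with signal-to-noise across three replicate slides.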 The settings on record: ConA-A647 binding fluorescence, higher = more signal.

The source made the active and inactive calls.

Chain of Albumin (Bos taurus) (P02769 whole entry, looked up): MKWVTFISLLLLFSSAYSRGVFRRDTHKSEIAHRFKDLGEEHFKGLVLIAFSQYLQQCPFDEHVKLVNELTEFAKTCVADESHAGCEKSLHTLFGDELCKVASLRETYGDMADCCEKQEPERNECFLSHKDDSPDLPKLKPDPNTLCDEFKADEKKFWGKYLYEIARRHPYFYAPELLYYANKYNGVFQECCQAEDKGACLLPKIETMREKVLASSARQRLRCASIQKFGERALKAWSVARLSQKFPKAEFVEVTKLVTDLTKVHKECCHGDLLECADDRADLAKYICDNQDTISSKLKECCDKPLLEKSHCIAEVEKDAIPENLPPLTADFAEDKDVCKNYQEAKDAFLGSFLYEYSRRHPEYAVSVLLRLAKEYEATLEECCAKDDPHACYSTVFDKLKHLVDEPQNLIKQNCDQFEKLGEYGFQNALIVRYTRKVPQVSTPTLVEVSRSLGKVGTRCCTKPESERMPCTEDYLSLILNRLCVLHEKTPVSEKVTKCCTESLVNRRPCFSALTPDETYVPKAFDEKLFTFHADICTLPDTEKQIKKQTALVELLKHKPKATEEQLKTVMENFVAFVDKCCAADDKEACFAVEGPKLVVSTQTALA
Chain of Concanavalin-A (Canavalia ensiformis) (P02866 whole entry, looked up): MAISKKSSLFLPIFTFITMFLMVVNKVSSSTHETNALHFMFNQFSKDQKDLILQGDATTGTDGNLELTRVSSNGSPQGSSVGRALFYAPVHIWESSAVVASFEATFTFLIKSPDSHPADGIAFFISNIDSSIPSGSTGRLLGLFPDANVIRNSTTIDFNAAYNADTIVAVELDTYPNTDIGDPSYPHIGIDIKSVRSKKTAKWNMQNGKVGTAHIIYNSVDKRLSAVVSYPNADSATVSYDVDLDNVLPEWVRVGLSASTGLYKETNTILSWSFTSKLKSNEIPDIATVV

On to `C=CCN1C(=O)[C@@]2(O[C@@H](CCn3cc([C@H](O)c4ccccc4)nn3)[C@H]([Si](C)(C)c3ccc(OC)cc3)[C@H]2C)c2cc(N3C(=O)c4cccc5cccc3c45)ccc21`, for which the composite z-score with Albumin (Bos taurus) is 0.0345; in test [2] it was -0.272; in test [3], -0.223; in [4] it was 0.106; in test [5], 0.436; in [6] it was 0.0703. The results for the composite z-score (in the test with Sam68 (KHDRBS1); in test [7]; in test [8]) were -0.233, -1.02 and 0.341, respectively. Also, the composite Z-score in test [1] is -0.212 (inactive).

`C=C(CCCC)/C(=C/C[C@H](OC(C)=O)c1cccc(OCCO)c1)c1cnc2ccccc2c1`: the composite z-score in the test with Albumin (Bos taurus) is -0.0372; in test [2], -0.135; in test [3], -0.149; in [4], 0.84; in [5] it was -0.66; in test [6], -0.207. Moreover, the composite z-score with Sam68 (KHDRBS1) was determined as 0.0549; in test [7], 0.466; in test [8], 0.116. In test [1], the composite Z-score is -0.325 (inactive).

Turning to `O=C(NCc1ccc(F)cc1)[C@H]1C[C@H]2C(=O)N3CCC[C@H]3C(=O)N2[C@H]1c1ccc(O)cc1`, the composite z-score with Albumin (Bos taurus) is -1.3; in [2], -0.303; in test [3], -0.198; in [4], -0.0109; in test [5] it was -0.136; in test [6], 1.09. Besides, the composite z-score was -0.732 with Sam68 (KHDRBS1), 0.857 in test [7] and 0.72 in test [8]. Further, the composite Z-score in [1] is 0.081 (inactive).

`CN1C(=O)C2C(C1=O)C1C=C(CCCO)C2C(C2CC2)N1Cc1cccc(OC(F)(F)F)c1` (stereo not given): the composite z-score in the test with Albumin (Bos taurus) was 1.04; in [2], 0.0934; in test [3], -0.023; in [4], 0.911; in test [5], 2.55; in test [6], 0.956. The composite z-score in the test on Sam68 (KHDRBS1) is 1.3; in test [7] it was -0.535; in [8] it was 0.983. Besides, in test [1], the composite Z-score is 0.35 (inactive).

For the molecule `CC(C)(C)N1CC=CC23O[C@@H]4C=CCCOC(=O)C4[C@H]2C(=O)N(CCCCCCO)[C@@H]3C1=O` (stereo not given in full), the composite z-score was -0.188 with Albumin (Bos taurus); -0.0716 in test [2]; -0.124 in test [3]; 0.834 in test [4]; -0.0431 in [5]; 0.0582 in test [6]. Also, the composite z-score with Sam68 (KHDRBS1) was 0.28; in [7], -1.29; in test [8], -0.202. Besides, the composite Z-score in [1] was -0.192 (inactive).

As for `COc1cc(OC)c(C(O)C2C=CC3C(=O)N(c4ccccc4)C(=O)C3N2Nc2ccc(C(C)C)cc2)cc1Br` (stereo not given), the composite z-score was 0.971 with Albumin (Bos taurus); 0.274 in test [2]; 0.236 in test [3]; 0.426 in test [4]; 2.76 in test [5]; 0.231 in [6]. Moreover, the composite z-score in the test with Sam68 (KHDRBS1) is 1.28; in test [7] it was 0.1; in [8], 1.07. The composite Z-score in [1] is -0.382 (inactive).

For the molecule `COCCOC(=O)N1C(=O)[C@@]2(c3cc(C#CCC(C(=O)OC)C(=O)OC)ccc31)[C@H](c1ccc(O)cc1)N1[C@H](c3ccccc3)[C@H](c3ccccc3)OC(=O)[C@H]1[C@@H]2C(=O)Nc1nc2ccccc2s1`, the composite z-score with Albumin (Bos taurus) was 0.703; in test [2] it was 0.146; in test [3], -0.126; in test [4], 0.342; in test [5], 1.17; in [6], 0.447. The composite z-score with Sam68 (KHDRBS1) was 1.3; in test [7] it was 0.627; in [8] it was 1.15. Moreover, the composite Z-score in test [1] was 0.179 (inactive).

Turning to `COC(=O)[C@@]1(Cc2ccccc2)[C@H]2c3cc(C(=O)N(C)C)n(CCSC(=N)N)c3C[C@H]2CN1C(=O)c1ccccc1`, the composite z-score with Albumin (Bos taurus) was -0.107; in test [2], 0.0159; in test [3], 0.0591; in [4], 0.877; in test [5], 0.778; in [6] it was 1.63. Also, the composite z-score in the test with Sam68 (KHDRBS1) is -1.71; in test [7] it was -0.721; in [8], -1.36. For the same molecule, the composite Z-score in test [1] is 1.22 (inactive).

`[N-]=[N+]=Nc1ccccc1C[C@@]1(C(=O)NCc2ccccc2)N=C(c2ccc(OCCCO)cc2)O[C@@H]1c1ccccc1N=[N+]=[N-]`: the composite z-score with Albumin (Bos taurus) is 0.913; in test [2], 0.467; in [3] it was -0.0211; in test [4], 0.398; in test [5], 1.99; in [6] it was -0.136. The composite z-score is 1.14 with Sam68 (KHDRBS1), -0.656 in test [7] and 1.12 in test [8]. Also, the composite Z-score in test [1] is 0.605 (inactive).

For `CCCC=C(CCC)[C@@H](NC(=O)c1ccc(C(F)(F)F)cc1)c1ccc(C(F)(F)F)cc1`, the composite z-score with Albumin (Bos taurus) is 1.01; in test [2], 0.326; in test [3] it was 0.105; in [4] it was 0.205; in test [5], 2.94; in test [6], -0.0554. Further, the composite z-score in the test on Sam68 (KHDRBS1) was 1.31; in [7], -0.748; in test [8], 1.07. Further, in test [1], the composite Z-score was -0.523 (inactive).

For `COC(=O)[C@@]1(Cc2ccc(F)cc2)[C@H]2c3cc(C(=O)N4CCCC4)n(Cc4cc(F)cc5c4OCOC5)c3C[C@H]2CN1C(=O)c1ccccc1`, the composite z-score in the test with Albumin (Bos taurus) was 0.892; in test [2], 0.0925; in test [3] it was 0.0266; in test [4], -0.0414; in test [5] it was -0.203; in test [6] it was -0.669. Moreover, the composite z-score was -0.349 in the test with Sam68 (KHDRBS1), -0.631 in test [7] and 1.07 in [8]. Also, the composite Z-score in [1] was 0.364 (inactive).

`O=C(NCCN1CCOCC1)[C@@H]1c2ccccc2C(=O)N(Cc2ccc(OC(F)(F)F)cc2)[C@H]1c1ccc(CO)cc1`: the composite z-score with Albumin (Bos taurus) was 0.816; in [2], -0.0976; in test [3], -0.0429; in test [4] it was 0.761; in [5], 1.64; in test [6], -0.195. Further, the figures for the composite z-score (with Sam68 (KHDRBS1); in [7]; in test [8]) were 0.686, -1.49 and -0.159, respectively. Besides, the composite Z-score in [1] was -0.265 (inactive).

As for `CCOC(=O)C[C@H]1[C@H](OC(=O)c2ccccc2-c2ccccc2)[C@@H](NC(=O)c2ccc3ccccc3c2)c2cc(OCCCO)ccc2N1C(=O)Cc1ccc(OC)cc1`, the composite z-score with Albumin (Bos taurus) was 0.227; in [2], -0.186; in [3], -0.101; in [4] it was -0.165; in [5], 0.14; in test [6] it was 0.232. Further, the composite z-score with Sam68 (KHDRBS1) was -0.868; in test [7] it was -0.341; in test [8], -0.12. Besides, the composite Z-score in test [1] was 0.25 (inactive).

For the molecule `O=C(NC1CC1)[C@@H]1c2ccccc2C(=O)N(Cc2ccc(OC(F)(F)F)cc2)[C@H]1c1ccc(CO)cc1`, the composite z-score was 0.22 with Albumin (Bos taurus); -0.1 in test [2]; -0.0974 in [3]; 0.642 in [4]; 1.41 in test [5]; -0.169 in test [6]. Besides, the composite z-score with Sam68 (KHDRBS1) was 0.932; in test [7], -0.584; in test [8] it was -0.037. Moreover, in test [1], the composite Z-score was 0.061 (inactive).

Turning to `C=CCC(OC(C)=O)[C@@H]1[C@@H](N(Cc2cc3ccccc3o2)C(=O)c2cccc3ccccc23)c2cc(OCCCO)ccc2N1C(=O)c1ccc2ccccc2n1` (stereo not given in full), the composite z-score with Albumin (Bos taurus) was 0.423; in [2] it was 0.0155; in test [3] it was -0.147; in test [4] it was 0.112; in test [5], -0.197; in test [6], 0.637. Besides, the composite z-score with Sam68 (KHDRBS1) is 0.31; in test [7], 0.0615; in test [8], -0.495. Besides, the composite Z-score in test [1] is -0.315 (inactive).

Values taken from PubChem BioAssay.
